An excerpt weighted towards active compounds, which were near 0.8% of everything screened.
TDP1 inh: qHTS Assay for Inhibitors of Tyrosyl-DNA Phosphodiesterase (TDP1); Tyrosyl-DNA phosphodiesterase 1 (Homo sapiens), Q9NUW8; AID 485290, 2010; hit rate 0.28% among 350,000; Potency, µM (titrated, usually from 130 µM), for the others: at the highest dose activity change, negative = inhibition, hits mostly inhibitors; recombinant TDP1, AlphaScreen DNA substrate cleavage; also: potency is read from the fitted curve at half-maximal effect; % is scaled to controls: 0 for no effect and ±100 for the full control effect; nearly all actives have a fitted effect of over 40% in size
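Compounds were preincubated with Tdp1 (1 nM final) for 15 min at room temperature before substrate (15 nM final) started a 5 min reaction; beads (10 ug/ml final) were then added for 10 min before AlphaScreen detection.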
Tb PGK inh: qHTS Assay to Find Inhibitors of Phosphoglycerate Kinase. hit rate 0.043% among 380,000. PGK/GAPDH coupled, Kinase-Glo luminescence, 60 min. Phosphoglycerate kinase, glycosomal (Trypanosoma brucei brucei), P07378. Potency, µM (series often up to 57.5 µM), inactives show top-dose activity change, negative = inhibition, most hits filed as inhibitors; also: potency is read from the fitted curve at half-maximal effect; % is scaled to controls: 0 for no effect and ±100 for the full control effect; nearly all actives have a fitted effect of over 60% in size
Target sequence (P07378 whole entry, looked up): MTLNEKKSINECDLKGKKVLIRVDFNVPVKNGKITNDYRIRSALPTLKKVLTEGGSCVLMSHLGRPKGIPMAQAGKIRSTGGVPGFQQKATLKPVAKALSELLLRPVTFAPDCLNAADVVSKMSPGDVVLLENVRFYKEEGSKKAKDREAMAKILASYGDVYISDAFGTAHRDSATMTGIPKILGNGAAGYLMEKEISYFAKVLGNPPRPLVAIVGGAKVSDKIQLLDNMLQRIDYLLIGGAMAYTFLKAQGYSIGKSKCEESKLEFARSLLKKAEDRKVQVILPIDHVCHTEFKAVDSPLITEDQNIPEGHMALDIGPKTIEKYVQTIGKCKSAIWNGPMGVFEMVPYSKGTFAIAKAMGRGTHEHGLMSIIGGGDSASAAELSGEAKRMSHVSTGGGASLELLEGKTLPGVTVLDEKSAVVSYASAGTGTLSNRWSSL
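Luminescent ATP detection (Kinase-Glo Plus) follows a 60-minute room-temperature incubation, with wells lacking PGK as controls. Buffer: 100 mM TEA (pH 7.6), 5 mM MgCl2, 0.01% Tween-20. Coupling enzyme GAPDH (100 nM final) supplies unstable 1,3-BPG in-well.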
FEN1 inh-1: qHTS Assay for the Inhibitors of Human Flap endonuclease 1 (FEN1). P39748. Recombinant FEN1 flap cleavage, fluorescence, 15 min. Potency, µM (doses to about 114 µM), without a hit: at the top dose activity change, negative = inhibition, most hits filed as inhibitors. hit rate 0.35% among 390,000; also: potency is read from the fitted curve at half-maximal effect; % is scaled to controls: 0 for no effect and ±100 for the full control effect; nearly all actives have a fitted effect of over 65% in size
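Compounds are tested as a concentration series against 10 nM FEN1; after a 15 min room-temperature preincubation, 50 nM substrate starts cleavage, with plate reads at 0 and 15 min. Normalized responses are fitted by a Hill equation.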
APE1 inh: qHTS Assay for Inhibitors of the Human Apurinic/apyrimidinic Endonuclease 1 (APE1) | DNA repair nuclease/redox regulator APEX1 (Homo sapiens), P27695 | recombinant APE1, TAMRA/BHQ-2 abasic DNA cleavage fluorescence | Potency, µM (doses to about 65.8 µM), for inactives: top-dose activity change, negative = inhibition, usual class: inhibitors | hit rate 0.35% among 350,000 | AID 2517, 2012;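 also: potency is read from the fitted curve at half-maximal effect; plate controls were vehicle for no effect and reference inhibitor for full effect; nearly all actives have a fitted effect of over 55% in size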
Target sequence (P27695 whole entry, looked up): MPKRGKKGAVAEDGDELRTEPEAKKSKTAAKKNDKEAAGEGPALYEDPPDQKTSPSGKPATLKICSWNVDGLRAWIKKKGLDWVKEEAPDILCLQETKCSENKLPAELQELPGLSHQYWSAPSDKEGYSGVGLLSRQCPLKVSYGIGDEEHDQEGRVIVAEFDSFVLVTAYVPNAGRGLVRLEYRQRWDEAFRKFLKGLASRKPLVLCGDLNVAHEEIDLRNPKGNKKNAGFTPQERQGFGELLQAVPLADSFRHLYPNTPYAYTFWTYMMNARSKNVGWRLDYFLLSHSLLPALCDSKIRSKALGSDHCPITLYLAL
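Compound pre-exposure to 0.75 nM APE1, 15 min at ambient temperature. Reaction initiated with 50 nM TAMRA/BHQ-2 THF substrate, read immediately in kinetic mode, 525 nm excitation, 598 nm emission.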
PI4K2A block: qHTS for small molecular inhibitors of PI4K2A. purified PI4K2A, ADP-Glo luminescence, 1 h; hits give low values. activity change, negative = inhibition, % at 76.9 µM. hit rate 0.13% among 420,000; in the data active = activity change below about -50%; inconclusive = mostly about -30% to -49%;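 also: -100% = wells without enzyme as full effect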
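Compounds are screened against recombinant PI4K2A using PI as substrate and ATP, the latter dispensed at 300 microM. Reactions run one hour at ambient temperature before ADP-Glo detection; full inhibition defined by wells lacking enzyme.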
Tb PFK inh: qHTS Assay to Find Inhibitors of T. brucei phosphofructokinase; hit rate 0.17% among 330,000; AID 485367, 2010; Potency, µM (doses to about 57.5 µM), without a hit: at the highest dose activity, negative = inhibition, usual class: inhibitors; T. brucei PFK, ADP-Glo luminescence; ATP-dependent 6-phosphofructokinase (Trypanosoma brucei brucei), O15648;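 also: potency is read from the fitted curve at half-maximal effect; 0% = uninhibited 1x PFK enzyme wells and -100% = no-enzyme wells; nearly all actives have a fitted effect of over 60% in size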
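Activity is normalized to no-enzyme wells (full inhibition) and 1.25 nM enzyme wells (no inhibition). Reaction: 0.5 mM F6P, 0.1 mM ATP, 45 min RT, ADP-Glo luminescence; concentration-response curves fitted and classed by quality.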
FEN1 inh-2: qHTS Assay for the Inhibitors of FEN1: Confirmatory Assay for Cherry-picked Compounds; shares compounds with FEN1 inh-1; FEN1 flap cleavage, TAMRA/BHQ2 fluorogenic DNA substrate; Potency, µM, usual class: inhibitors; hit rate 79% among 880; also: potency is read from the fitted curve at half-maximal effect; nearly all actives have a fitted effect of over 60% in size
Starred values were filed as active, the others as inactive; i = inactive; ? = inconclusive; . = no result shown; [ ] = remark or other dose. Unless noted, calls follow the shape of the dose curve; as a rule, active = well fitted curve in the direction sought with a large enough effect; inconclusive = small, poorly fitted or top-dose-only effect, or another doubt; inactive = no such curve, though single readings can be large; an effect the other way counts as inactive or inconclusive.

SMILES	TDP1 inh	Tb PGK inh	FEN1 inh-1	APE1 inh	PI4K2A block	Tb PFK inh	FEN1 inh-2
N#CC(C#N)=C1C=C2C=C(N3CCCCCC3)CCC2CC1 (configuration not stated)	6.7%	.	?	?	0.9	-1.8%	67.5*
NC(=O)C1C(=O)c2ccccc2C1(C[N+](=O)[O-])c1ccccc1 (configuration not stated)	.	-1.0%	44.7µM*	.	-9.0	.	42.6*
COC(=O)C1=CO[C@@H](O[C@@H]2OC(CO)[C@@H](O)[C@@H](O)[C@@H]2O)C2C1CC[C@]2(C)O (some centres not stated)	.	-7.7%	-0.7%	.	-3.7	.	.
CCN1/C(=C/C=C/C=C/C=C/c2sc3ccccc3[n+]2CC)Sc2ccccc21	.	-8.1%	-17.3%	-31.0%	-17.9	6.1%	.
COc1ccc(-c2cn3c(n2)sc2cc(C(=O)NCCCN4CCCCC4)ccc23)cc1	-2.6%	i	-19.1%	.	-9.7	.	67.5*
COc1ccc(C2c3c(n(Cc4ccccc4)cnc3=N)Oc3ccc4ccccc4c32)cc1OC (configuration not stated)	5.1%	.	.	.	.	.	.
COc1ccc(-n2c(SCC(=O)Nc3ccc(Oc4ccccc4)cc3)nnc2-c2ccco2)cc1	.	.	.	.	1.4	.	.
O=C(c1ccc2c3n(nc2c1)-c1ccc(Cl)cc1CO3)N1CCOCC1	5.9%	-21.2%	-3.4%	1.6%	-15.1	-6.7%	.
O=C(/C=C/c1ccco1)NC(=S)Nc1cccc(-c2nc3ccccc3o2)c1	5.9%	2.2%	-14.0%	22.3%	?	-0.1%	?
c1nc(N2CCC(N3CCCC3)CC2)c2cc(-c3ccc4c(c3)OCO4)ccc2n1	.	.	.	.	.	.	33.8*
O=C(NN=C1CCCC1)c1ccc(O)cc1O	-0.1%	9.4%	0.7%	40.3%	-3.6	0.7%	42.6*
CCOc1ccc(-c2cc3cc(OC)c(OC)cc3c(C)n2)cc1	6.2%	2.0%	0.0%	3.8%	-2.2	2.1%	.
COc1cc(OC)c(OC)cc1/C=c1\[nH]c(=O)/c(=C/c2cc(OC)c(OC)cc2OC)[nH]c1=O	.	.	-4.6%	.	.	.	.
Cc1ccc2nc(N=C(N)N)nc(C)c2c1	-5.1%	-5.2%	50.1µM*	?	-16.1	3.0%	33.8*
O=C(CSc1nc2ccccc2n1CCc1ccccc1)c1ccc(O)c(O)c1	.	7.94µM*	56.2µM*	0.891µM*	-23.8	-24.4%	67.5*
Cc1cnc2ccccc2c1/C=C/c1ccc(N(C)C)cc1	.	.	-22.6%	.	.	.	.
COc1ccc(-c2cn3c(n2)sc2cc(C(=O)NCCCN4CCCCCC4)ccc23)cc1	2.6%	4.4%	-3.9%	.	-0.2	.	37.9*
COc1ccc(C2c3ccc(OCc4ccccc4)cc3Oc3ncn(CCN4CCOCC4)c(=N)c32)cc1OC (configuration not stated)	4.9%	.	.	.	.	.	.
Nc1[nH]n2c(=O)cc(-c3ccccc3)nc2c1N=Nc1ccccc1	9.0%	-1.2%	7.1%	1.7%	-4.3	1.2%	.
COc1ccc(-c2cn3c(n2)sc2cc(C(=O)NCCCN4CCN(C)CC4)ccc23)cc1	1.3%	i	16.6%	.	2.3	.	.
CCN(CC)/[N+]([O-])=N/OCOC(=O)C(C)c1ccc2cc(OC(C)=O)ccc2c1 (configuration not stated)	.	.	-6.0%	.	.	.	.
COc1ccc(/C=C2/SC(=S)N(c3ccc(S(=O)(=O)Nc4nccs4)cc3)C2=O)cc1	.	-1.7%	50.1µM*	-3.0%	-0.6	?	60.1*
Cc1ccccc1C(=O)Nc1nnc(-c2ccco2)s1	-2.5%	i	0.0%	14.1%	1.2	2.2%	.
CCOc1cc(-c2ccc3c(c2)OCO3)cc(=[O+]CC)c2c(C)oc(C)c12	1.2%	.	44.7µM*	.	.	.	?
Cc1cccc2nc(-c3cccc(NC(=O)c4ccc(Cl)cc4)c3)cn12	6.6%	-5.2%	?	?	0.6	0.3%	60.1*
SMILES	TDP1 inh	Tb PGK inh	FEN1 inh-1	APE1 inh	PI4K2A block	Tb PFK inh	FEN1 inh-2
N#Cc1nc(-c2ccccc2)cc(-c2ccccc2)n1	.	.	12.6%	.	.	.	.
Cc1oc(C)c2c(=O)cc(-c3ccc4c(c3)OCO4)cc(OC(=O)c3ccccc3Cl)c12	4.9%	-6.8%	?	.	-3.8	.	.
CCN(CC)CCNC(=O)c1cc2c(=O)n(C)c3ccccc3c2s1	.	i	50.1µM*	-25.1%	3.2	0.2%	47.8*
CC(=O)Nc1ccc(C(=O)N/N=C/c2ccccc2OCc2ccccc2)cc1	6.1%	i	10.9%	-2.3%	-1.1	-1.8%	.
CC(C)CCNC(=O)C1CCCN(C(=O)c2ccc3c(c2)NC(=O)CS3)C1 (configuration not stated)	.	.	.	.	-5.3	.	.
CCN(CC)CCOc1ccc2c(c1)C(=NO)c1cc(OCCN(CC)CC)ccc1-2	-5.0%	-9.7%	12.6µM*	-14.6%	0.2	-6.9%	8.49*
O=c1cc(-c2ccc(O)cc2)oc2ccc3ccccc3c12	31.6µM*	?	?	-6.7%	?	-26.1%	?
Cc1ccc(C)c(Nc2nc3c(S(=O)(=O)c4ccc(Br)cc4)nnn3c3ccsc23)c1	.	-3.3%	?	.	0.2	.	?
O=C1Nc2ccccc2C1C(C[N+](=O)[O-])c1ccccn1 (configuration not stated)	.	.	?	-7.7%	-2.2	-4.4%	9.53*
O=C1NC(=O)/C(=C\c2ccc(O)cc2O)S1	.	3.1%	15.8µM*	3.98µM*	-5.6	-0.2%	67.5*
Cc1ccc(C)c(Nc2nc3c(S(=O)(=O)c4ccc(C(C)C)cc4)nnn3c3ccsc23)c1	2.6%	0.6%	-1.7%	.	-3.3	.	.
CCCN1C(=O)/C(=C/C=C2\N(CC)c3ccccc3C2(C)C)SC1=S	7.8%	-2.6%	?	-3.1%	-2.5	2.9%	.
CCN(CCCNc1cc2c(c(N)c1S(=O)(=O)O)C(=O)c1ccccc1C2=O)c1ccccc1	.	?	.	.	?	.	?
Nc1ccc(C(=O)Nc2ccc(Nc3ccncc3)cc2)cc1	-1.4%	-5.3%	-7.8%	?	0.0	3.4%	.
Cn1c(=O)c(C(=O)Nc2ncccc2O)c(O)c2ccccc21	3.1%	i	50.1µM*	8.8%	3.0	0.0%	60.1*

Compound activity from PubChem BioAssay.
